For 57 molecules, Potency, viability (% of control) and viability, % of control results are on record in PubChem BioAssay (NCATS).

Assay [1] in a line: Viability qHTS for spleen associated tyrosine kinase inhibitor (SYKi) naive MV4-11 cells (AID 1963823). Also: nearly all actives have a fitted effect of over 40% in size. In short, it runs like this:
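SYKi-naive MV4-11 AML cells, 500 per well, were exposed to library compounds for 72 hr at 37 C, 5% CO2. Viability was then read by CellTiter-Glo luminescence after 10 min at room temperature.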

A short description of assay [2]: Viability qHTS for spleen associated tyrosine kinase inhibitor (SYKi) drug resistant MV4-11 cells (AID 1963824). Also: nearly all actives have a fitted effect of over 35% in size. In short, it runs like this:
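SYK inhibitor-resistant MV4-11 AML cells, 500 per well, added to predispensed compounds and incubated 72 hr at 37 C, 5% CO2. Viability measured by CellTiter-Glo luminescence after 10 min at room temperature.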
On the technique in general: Quantitative high-throughput screening tests each substance at several concentrations.

SMILES strings stand for the structures. “And” between values parts separate entries of the source, which are not always exact repeats. Equal values may be shown once. Inconclusive results are not listed. A number with no mark means an inactive call. The source made the active and inactive calls. Calls follow the shape of the dose curve; as a rule, active = well fitted cell-killing curve with a large enough effect; inconclusive = small, poorly fitted or top-dose-only effect, or effect the other way; inactive = no such curve, though single readings can be large or run the other way.
Potency is read from the fitted curve at half-maximal effect.

In the case of `CC(=O)NC(Cc1ccccc1)C(=O)NC(C(=O)O)C(C)C` (centres undefined), the Potency entry in assay [1] and in assay [2] was “inactive” in each case.
Regarding `COc1cc(/C=C/C(=O)OC2CC(OC(C)=O)C(OC(C)=O)C3C2CCC2C(=O)OC(c4ccoc4)CC23C)ccc1O[C@@H]1O[C@H](CO)[C@@H](O)[C@H](O)[C@H]1O` (some centres undefined), the Potency result in assay [1] and in assay [2] was “inactive” each time.
Consider `O=C(OCc1ccccc1O[C@@H]1O[C@H](CO)[C@@H](O)[C@H](O)[C@H]1O)C1(O)C=CCCC1O` (some centres undefined), for which the Potency result in assay [1] and in assay [2] was “inactive” each time.
With `O=C(/C=C/c1c(C(=O)O)[nH]c2cc(Cl)cc(Cl)c12)Nc1ccccc1`, the Potency entry in assay [1] and in assay [2] was “inactive” throughout.
On to `O=C(OC1C=C(CO)C2C(OC3OC(CO)C(O)C(O)C3O)OC=CC12)c1ccc(O)cc1` (centres undefined), for which the Potency result in assay [1] and in assay [2] was “inactive” each time.
For `C[C@@H]1CN(Cc2ncccn2)C[C@H]1c1nc2c(cnn2C2CCOCC2)c(=O)[nH]1`, the Potency entry in assay [1] and in assay [2] was “inactive” in each case.
In the case of `CCCCCCOC(=O)NC(=N)c1ccc(NCc2nc3cc(C(=O)N(CCC(=O)OCC)c4ccccn4)ccc3n2C)cc1`, the Potency in assay [1] is 2.35 µM (active); in assay [2], 1.48 µM (active).
For the molecule `Cn1nccc1Nc1nccc(-c2ccn([C@H](CO)c3ccc(Cl)c(F)c3)c(=O)c2)n1`, the Potency in assay [1] was 7.31 µM (active); in assay [2], 4.61 µM (active) and 6.61 µM (active).
On to `CN(C)CCCn1cc(C2=C(c3c[nH]c4ccccc34)C(=O)NC2=O)c2ccccc21`, for which the results for the Potency in assay [1] and in assay [2] were 0.0731 µM (active) and 0.116 µM (active), respectively.
The corresponding values for `CC[C@@H]1C[C@]1(NC(=O)[C@@H]1C[C@@H]2CN1C(=O)[C@H](C(C)(C)C)NC(=O)OCC(C)(C)CCCCc1cccc3c1CN(C3)C(=O)O2)C(=O)NS(=O)(=O)C1CC1` are 20.6 µM (active) and 18.4 µM (active).
Consider `CC1(CO)CC(O)C2(C)CCC3(C)C(=CCC4C5(C=O)CCC(OC6OC(C(=O)O)C(O)C(O)C6OC6OC(C(=O)O)C(O)C(O)C6O)C(C)(C)C5CCC43C)C2C1` (centres undefined), for which the viability (% of control) in assay [1] was 87.7% [at 9.25 µM]. In addition, the viability, % of control in assay [2] is 98.3% [at 9.25 µM].
On to `OC[C@H]1O[C@@H](O[C@H]2[C@H](O)[C@@H](CO)O[C@@H](OCc3ccccc3)[C@@H]2O[C@@H]2OC[C@](O)(CO)[C@H]2O)[C@H](O)[C@@H](O)[C@@H]1O`, for which the Potency entry in assay [1] and in assay [2] was “inactive” throughout.
For `CC1OC(OC2C(C)OC(OC3C(OC(=O)/C=C/c4ccc(O)cc4)C(CO)OC(OC4(COC(=O)/C=C/c5ccc(O)cc5)OC(CO)C(O)C4O)C3OC3OCC(O)(CO)C3O)C(O)C2O)C(O)C(O)C1O` (centres undefined), the viability (% of control) in assay [1] is 86.5% [at 9.25 µM]. For the same molecule, in assay [2], the viability, % of control is 112% [at 9.25 µM].
For the molecule `Cc1c[nH]c2nccc(Oc3c(F)cc(Nc4cc(Cl)nc(N)n4)cc3F)c12`, the Potency in assay [1] is 0.517 µM (active); in assay [2], 0.731 µM (active).
The matching figures for `OC[C@H]1O[C@@H](OCc2ccccc2)[C@H](O)[C@@H](O)[C@@H]1O`: “inactive” and “inactive”.
The matching figures for `COc1ccc(C(OC2OC(CO)C(O)C(O)C2O)C(C)O)cc1` (centres undefined): “inactive” and “inactive”.
The corresponding values for `CC(C)[C@@](O)(c1ccc2cc(OC(F)F)c(OC(F)F)cc2c1)c1cn[nH]n1` are 18.4 µM (active) and 20.6 µM (active).
For `C=C1C(=O)OC2CC(C)C(CCC(C)=O)=CCC12` (centres undefined), the Potency in assay [1] is 8.2 µM (active); in assay [2] it was 5.17 µM (active).
The corresponding values for `C=C(CCO)C(=O)OCC1OCC(OC(=O)C(=C)CCO[C@@H]2O[C@H](CO)[C@@H](O)[C@H](O)[C@H]2O)C(O)C1O` (some centres undefined) are “inactive” and “inactive”.
The corresponding values for `CC(=O)[C@@H]1C[C@H](C(C)(C)O[C@@H]2O[C@H](CO)[C@@H](O)[C@H](O)[C@H]2O)CC[C@@]2(CO)OC(=O)C[C@@H]12` are “inactive” and “inactive”.
The matching figures for `CNC(=O)c1ccc2cc([C@@]3(O)CCn4cncc43)ccc2c1`: “inactive” and “inactive”.
As for `O=C(OCC1OC(Oc2ccc(O)cc2COC(=O)C2(O)C(O)CCC(=O)C2OC(=O)C2C=CCC2)C(OC(=O)C2C=CCC2)C(O)C1O)C1C=CCC1` (centres undefined), the Potency result in assay [1] and in assay [2] was “inactive” throughout.
Take `CC1(C)OC(=O)C(OCC2CC2)=C1c1ccc(S(C)(=O)=O)cc1`: the Potency result in assay [1] and in assay [2] was “inactive” in each case.
On to `CN[C@H]1CCN(C(=O)c2ccc(Nc3ncc(F)c(-c4cnc(C)n4C(C)C)n3)cc2)C1`, for which the Potency in assay [1] was 0.058 µM (active); in assay [2] it was 0.0517 µM (active).
The corresponding values for `CC(=O)N(O)CCCCCN1C(=O)CCC1=O` are “inactive” and “inactive”.
With `CNC(=O)[C@H]1O[C@@H](n2cnc3c(NCc4ccc(N)c(I)c4)ncnc32)[C@H](O)[C@@H]1O`, the viability (% of control) in assay [1] was 77.1% [at 9.25 µM]. Further, in assay [2], the viability, % of control is 80.4% [at 9.25 µM].
As to `COC(=O)/C=C/c1ccc(O[C@@H]2O[C@H](CO)[C@@H](O)[C@H](O)[C@H]2O)cc1`, the Potency entry in assay [1] and in assay [2] was “inactive” in each case.
`COC(=O)c1cc(CN2CCN(C(=N)N)CC2)cc(C(=O)N2CCN(C(=O)c3ccc(C(=N)N)cc3)CC2)c1`: the Potency result in assay [1] and in assay [2] was “inactive” each time.
`OCC1OC(Oc2cc(O)c3c(c2)OC(c2ccc(O)cc2)C(O)C3)C(O)C1O` (centres undefined): the Potency result in assay [1] and in assay [2] was “inactive” in each case.
`CN(C)CCCCCCNC(=O)c1cccc(-c2cc(O)c3ncccc3c2)c1`: the Potency was 2.59 µM (active) in assay [1] and 3.26 µM (active) in assay [2].
The corresponding values for `CC1C(OC(=O)c2ccccc2)C(O)C2C(C(=O)O)=COC(OC3OC(CO)C(O)C(O)C3O)C12` (centres undefined) are “inactive” and “inactive”.
The matching figures for `COc1cc2c(cc1OC)-c1[nH]nc(Nc3cccc(F)c3)c1C2`: 0.082 µM (active) and 0.0731 µM (active).
Regarding `NC1CCCN(c2c(/C=C3\SC(=O)NC3=O)cccc2-c2ccccc2)C1` (centres undefined), the Potency in assay [1] is 2.06 µM (active) and 3.72 µM (active); in assay [2], 8.2 µM (active) and 13.2 µM (active).
In the case of `CC(C)=CCC(O)/C(C)=C/CO[C@@H]1O[C@H](CO)[C@@H](O)[C@H](O)[C@H]1O` (some centres undefined), the Potency result in assay [1] and in assay [2] was “inactive” each time.
Regarding `O=C(O)COCCN1CCN([C@H](c2ccccc2)c2ccc(Cl)cc2)CC1`, the Potency entry in assay [1] and in assay [2] was “inactive” throughout.
In the case of `CN1CCc2cccc3c2[C@H]1Cc1ccc(O)c(O)c1-3`, the figures for the Potency in assay [1] and in assay [2] were 5.96 µM (active) and 3.76 µM (active), respectively.
As to `CC12CCC3c4ccc(O)cc4CCC3C1CC(OC1OC(C(=O)O)C(O)C(O)C1O)C2O` (centres undefined), the Potency entry in assay [1] and in assay [2] was “inactive” each time.
With `COc1cc(O)c2c(c1Cl)CC(C)OC2=O` (centres undefined), the Potency entry in assay [1] and in assay [2] was “inactive” in each case.
Turning to `Cc1ccc(NS(=O)(=O)c2cc3c(cc2NC(C)CO)NC(=O)CC3)cc1C` (centres undefined), the Potency is 12.9 µM (active) in assay [1] and 10.2 µM (active) in assay [2].
The corresponding values for `CC(O)CO[C@@H]1O[C@H](CO)[C@@H](O)[C@H](O)[C@H]1O` (some centres undefined) are “inactive” and “inactive”.
Regarding `CC1CCC2C(=CCC(O)C2(C)C)C1(C)Cc1c(O)cc(CO)c(C=O)c1O` (centres undefined), the results for the Potency in assay [1] and in assay [2] were 10.1 µM (active) and 7.18 µM (active), respectively.
The corresponding values for `CC1=C(C(=O)OC2OC(COC3OC(CO)C(O)C(O)C3O)C(O)C(O)C2O)C(C)(C)CCC1` (centres undefined) are “inactive” and “inactive”.
The matching figures for `CC(C)(O)C1CCC(C)(C2CCC3(C)C4CCC5C(C)(C(=O)OC6OC(CO)C(O)C(O)C6O)C(O)CC(O)C56CC46CCC23C)O1` (centres undefined): “inactive” and “inactive”.
For the molecule `CC(C)=C[C@@H]1[C@H](CO[C@@H]2O[C@H](CO)[C@@H](O)[C@H](O)[C@H]2O)C1(C)C`, the Potency was 7.18 µM (active) in assay [1] and 4.53 µM (active) in assay [2].
The matching figures for `CCNC(=O)[C@@H]1CCCN1C(=O)[C@H](CCCN=C(N)N)NC(=O)[C@H](CC(C)C)NC(=O)[C@@H](C)NC(=O)[C@H](Cc1ccc(O)cc1)NC(=O)[C@H](CO)NC(=O)[C@H](Cc1c[nH]c2ccccc12)NC(=O)[C@H](Cc1cnc[nH]1)NC(=O)[C@@H]1CCC(=O)N1`: “inactive” and “inactive”.
The matching figures for `COc1cnc(-n2cnc(C)n2)c2[nH]cc(C(=O)C(=O)N3CCN(C(=O)c4ccccc4)CC3)c12`: “inactive” and “inactive”.
Regarding `COC(=O)C[C@@H]1C(C(=O)O)=CO[C@@H](O[C@@H]2O[C@H](CO)[C@@H](O)[C@H](O)[C@H]2O)/C1=C\COC(=O)/C=C/c1ccc(O)c(OC)c1`, the Potency result in assay [1] and in assay [2] was “inactive” throughout.
Consider `C[C@@H]1O[C@@H](O[C@H]2[C@H](O[C@H]3[C@H](O[C@H]4CC[C@@]5(C=O)C(CC[C@]6(C)C5CC=C5C7CC(C)(C)C[C@@H](O)[C@]7(C)CC[C@]56C)C4(C)C)O[C@H](C(=O)O)[C@@H](O)[C@@H]3O)OC[C@@H](O)[C@@H]2O)[C@H](O)[C@H](O)[C@H]1O` (some centres undefined), for which the viability (% of control) in assay [1] is 85.7% [at 9.25 µM]. Further, the viability, % of control in assay [2] was 103% [at 9.25 µM].
Consider `C=C1C(O)CC2C(C(=O)O)=COC(O[C@@H]3O[C@H](COC(=O)/C=C/c4ccc(O)cc4)[C@@H](O)[C@H](O)[C@H]3O)C12` (some centres undefined), for which the Potency result in assay [1] and in assay [2] was “inactive” each time.
In the case of `O=C(Nc1cccc(Nc2nccc(Nc3cccc(C(F)(F)F)c3)n2)c1)C1CC1`, the Potency in assay [1] and in assay [2] was 1.84 µM (active) in each case.
Turning to `COc1cc(CO)cc(OC)c1O[C@@H]1O[C@H](CO)[C@@H](O)[C@H](O)[C@H]1O`, the Potency entry in assay [1] and in assay [2] was “inactive” each time.
In the case of `C=C1[C@H](OC(C)=O)[C@H]2[C@@H](OC(=O)c3ccccc3)[C@@H](C)C[C@]2(O)[C@@H](OC(C)=O)[C@H](C)/C=C/C(C)(C)C(=O)[C@H](OC(C)=O)[C@H]1OC(C)=O`, the Potency result in assay [1] and in assay [2] was “inactive” throughout.
`O=C(O)CC1CCC(c2ccc(-c3ccc4nc(C(=O)NCc5ccc(OC(F)(F)F)cc5)cn4c3)cc2)CC1` (centres undefined): the Potency result in assay [1] and in assay [2] was “inactive” each time.
As to `C=C(C)C(=O)O[C@H]1[C@H]2C(=C)C(=O)O[C@@H]2C[C@@H](C)/C=C\C(=O)[C@](C)(O)[C@@H]1OC(C)=O`, the Potency entry in assay [1] and in assay [2] was “inactive” throughout.
For the molecule `OCC1=CC[C@@H]2C=CO[C@@H](O[C@@H]3O[C@H](CO)[C@@H](O)[C@H](O)[C@H]3O)[C@H]12`, the Potency entry in assay [1] and in assay [2] was “inactive” each time.
As to `COc1ccc(CCc2nc3cc(-c4c(C)noc4C)ccc3n2C[C@H](C)N2CCOCC2)cc1Cl`, the Potency was 7.31 µM (active) in assay [1] and 5.8 µM (active) in assay [2].
Consider `CC1CC[C@]2(C(=O)O)CC[C@]3(C(=O)O)C(=CCC4[C@@]5(C)CC[C@H](O[C@@H]6O[C@H](CO)[C@@H](O)[C@H](O)[C@H]6O)C(C)(C)C5CC[C@]43C)C2C1C` (some centres undefined), for which the Potency result in assay [1] and in assay [2] was “inactive” in each case.
